Experimental data taken from PubChem BioAssay (Tox21).
Values joined by “and” are separate entries in the source; they are usually repeats but may differ in a detail not shown here. Equal entries are not always repeated. Records with an inconclusive call do not appear. Where a call stands in place of a potency, no number is given. The source holds several records for some structures; these can differ, active in one and inactive in another. Active and inactive are the calls of the source. Calls come from the whole dose curve; as a rule, active = well fitted curve in the direction sought with a large enough effect in the repeat runs; inconclusive = weak or mixed curves; inactive = no such curve, though single readings can be large; an effect the other way counts as inactive or inconclusive.

Legend:
[1] = A CellTox Green Cytotoxicity Assay to monitor cytotoxicity in HEK293 cells - 40 hour (AID 1224871); details: CellTox Green fluorescence; series mostly up to 76.8 µM; note: nearly all actives have a fitted effect of over 45% in size; note: potency is the fitted concentration of half-maximal effect
How it was run: (§1)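 Dead-cell fluorescence measured kinetically: asymmetric cyanine dye, HEK293, 600 cells/well, 5 h settle, 23 nL cpd/DMSO, 37 C, reads 0–40 h every 8 h.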

[2] = A CellTox Green Cytotoxicity Assay to monitor cytotoxicity in HEK293 cells - 24 hour (AID 1224875); details: CellTox Green fluorescence; series mostly up to 76.8 µM; note: nearly all actives have a fitted effect of over 45% in size; note: potency is the fitted concentration of half-maximal effect
How it was run: as §1

[3] = A CellTox Green Cytotoxicity Assay to monitor cytotoxicity in HepG2 cells - 16 hour (AID 1224876); details: CellTox Green fluorescence; series mostly up to 76.8 µM; note: nearly all actives have a fitted effect of over 45% in size; note: potency is the fitted concentration of half-maximal effect
How it was run: (§2)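 First, HepG2 cells (600/well) mixed with reagent were plated; second, after 5 h at 37 C they received compounds via pintool; third, fluorescence was measured at 0 h through 40 h at 8 h intervals.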

[4] = A CellTox Green Cytotoxicity Assay to monitor cytotoxicity in HepG2 cells - 24 hour (AID 1224878); details: CellTox Green fluorescence; series mostly up to 76.8 µM; note: nearly all actives have a fitted effect of over 45% in size; note: potency is the fitted concentration of half-maximal effect
How it was run: as §2

[5] = A CellTox Green Cytotoxicity Assay to monitor cytotoxicity in HepG2 cells - 40 hour (AID 1224879); details: CellTox Green fluorescence; series mostly up to 76.8 µM; note: nearly all actives have a fitted effect of over 40% in size; note: potency is the fitted concentration of half-maximal effect
How it was run: as §2

[6] = qHTS RealTime-Glo MT Cell Viability Assay in HepG2 cells - 8 hour (AID 1224873); details: RealTime-Glo luminescence; series mostly up to 76.8 µM; note: nearly all actives have a fitted effect of over 55% in size; note: potency is the fitted concentration of half-maximal effect
How it was run: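 HepG2 cells (600/well) mixed with RealTime-Glo MT reagent, settled 5 h at 37 C/5% CO2 before compound addition. Nonlytic NanoLuc luminescence from viable-cell prosubstrate reduction read repeatedly during 40 h treatment at 37 C.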

[7] = qHTS RealTime-Glo MT Cell Viability Assay in HEK293 cells - 40 hour (AID 1224874); details: RealTime-Glo luminescence; max response: stronger effect = lower value; note: nearly all actives have a fitted effect of over 50% in size; note: potency is the fitted concentration of half-maximal effect
How it was run: (§3)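 600 HEK293 cells per well, dispensed already mixed with RealTime-Glo MT reagents. Compound dosing came 5 h later. The same wells were read for luminescence at 0, 8, 16, 24, 32 and 40 h of exposure at 37 C.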

[8] = qHTS RealTime-Glo MT Cell Viability Assay in HepG2 cells - 32 hour (AID 1224877); details: RealTime-Glo luminescence; series mostly up to 76.8 µM; note: nearly all actives have a fitted effect of over 55% in size; note: potency is the fitted concentration of half-maximal effect
How it was run: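 Luminescence read-out: viable HepG2 cells reduce a prosubstrate to a NanoLuc substrate, giving a signal proportional to live cell number. Reads taken at 0, 8, 16, 24, 32 and 40 h of compound exposure at 37 C.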

[9] = qHTS RealTime-Glo MT Cell Viability Assay in HEK293 cells - 0 hour (AID 1224880); details: RealTime-Glo luminescence; series mostly up to 76.8 µM
How it was run: as §3

| Compound | Potency [1] | Potency [2] | Potency [3] | Potency [4] | Potency [5] | Potency [6] | max response [7] | Potency [8] | Potency [9] | Potency [7] |
| --- | --- | --- | --- | --- | --- | --- | --- | --- | --- | --- |
| CC1COc2c(N3CCN(C)CC3)c(F)cc3c(=O)c(C(=O)O)cn1c23 (stereo unspecified) | inactive | inactive | inactive | inactive | inactive | – | – | – | – | – |
| COc1ccc(CCN(C)CCCC(C#N)(c2ccc(OC)c(OC)c2)C(C)C)cc1OC (stereo unspecified) | inactive | – | inactive | – | 48.9 µM (active) | – | – | – | – | – |
| C=C(C)C1CC=C(C)C(OC(C)=O)C1 (stereo unspecified) | inactive | – | inactive | inactive | inactive | inactive | -4.93% (inactive) and 11% (inactive) | inactive | inactive | – |
| Cc1ccnc2c1NC(=O)c1cccnc1N2C1CC1 | inactive | – | inactive | inactive | inactive | inactive | -13.4% (inactive) and -3.25% (inactive) | inactive | inactive | – |
| CCCNC(C)C(=O)Nc1ccccc1C (stereo unspecified) | inactive | – | inactive | inactive | inactive | inactive | -3.34% (inactive) | inactive | inactive | – |
| COc1nc(C)nc(Cl)c1NC1=NCCN1 | inactive | inactive | inactive | inactive | inactive | inactive | 2.57% (inactive) | inactive | inactive | – |
| Clc1ccc2c(c1)C(N1CCNCC1)=Nc1ccccc1O2 | 26.8 µM (active) | – | 54.9 µM (active) | 54.9 µM (active) and 26.8 µM (active) | 49 µM (active) and 26.8 µM (active) | inactive | – | 54.9 µM (active) | inactive | 43.6 µM (active) and 23.9 µM (active) |
| O=C1CC2(CCCC2)CC(=O)N1CCCCN1CCN(c2ncccn2)CC1 | inactive | – | inactive | inactive | 38.9 µM (active) and inactive | inactive | – | inactive | inactive | 27.5 µM (active) |
| C[N+]1([O-])CCOCC1 | inactive | inactive | inactive | inactive | – | inactive | 0.178% (inactive) | inactive | inactive | – |
| CC1=C(C=O)C(C)(C)CC=C1 | inactive | – | inactive | inactive | inactive | inactive | -1.02% (inactive) | inactive | inactive | – |
| NC12CC3CC(CC(C3)C1)C2 | inactive | inactive | inactive | inactive | – | inactive | 6.54% (inactive) | inactive | inactive | – |
| CCCCC(CC)COC(=O)CC(C(=O)OCC(CC)CCCC)S(=O)(=O)O (stereo unspecified) | 24.5 µM (active) | 21.9 µM (active) | 33.4 µM (active) and 38.9 µM (active) | 42 µM (active) and 38.9 µM (active) | 42 µM (active) and 43.6 µM (active) | inactive | – | inactive | inactive | – |
| CCC(C)(C)C(=O)O[C@H]1C[C@@H](C)C=C2C=C[C@H](C)[C@H](CC[C@@H]3C[C@@H](O)CC(=O)O3)[C@H]21 | inactive | inactive | inactive and 21.3 µM (active) | – | 24.5 µM (active) and 9.52 µM (active) | – | – | – | – | – |
| Oc1c(Cl)cc(Cl)cc1Sc1cc(Cl)cc(Cl)c1O | 49.1 µM (active) and 43.6 µM (active) and inactive | – | 44.4 µM (active) and 43.6 µM (active) and inactive | 39.5 µM (active) and 43.6 µM (active) and inactive | – | inactive | – | inactive | inactive | 17.4 µM (active) and 22.2 µM (active) and 13.8 µM (active) |
| Nc1ccc2cc3ccccc3cc2c1 | inactive | inactive | inactive | inactive | inactive | inactive | -15.8% (inactive) and 6.47% (inactive) | inactive | inactive | – |
| CCN(CC)C(=S)SSC(=S)N(CC)CC | 155 nM (active) and 5.62 µM (active) and 84.9 nM (active) | – | 50.1 µM (active) and inactive | 158 nM (active) and 95.2 nM (active) | 0.1 µM (active) | 44.7 µM (active) | – | 0.0891 µM (active) | inactive | 174 nM (active) and 656 nM (active) and 13.4 µM (active) |
| BrC1CCC(Br)C(Br)CCC(Br)C(Br)CCC1Br (stereo unspecified) | inactive | inactive | inactive | inactive | – | – | -14.3% (inactive) | – | inactive | – |
| CCCOC(=O)c1cc(O)c(O)c(O)c1 | inactive | – | inactive | inactive | inactive | inactive | – | inactive | inactive | 48.7 µM (active) and 38.9 µM (active) |
| NC(=Nc1ccccc1)Nc1ccccc1 | inactive | inactive | inactive | inactive | inactive | inactive | – | inactive | – | – |
| c1ccc2cc3c(ccc4ccccc43)cc2c1 | inactive | – | inactive | inactive | – | inactive | 0.679% (inactive) | inactive | inactive | – |
| Nc1cc(Cl)c(-c2cc(Cl)c(N)cc2Cl)cc1Cl | inactive | – | inactive and 54.9 µM (active) | inactive and 54.9 µM (active) | 4.36 µM (active) and 54.9 µM (active) | inactive | – | inactive | inactive | 6.91 µM (active) and 1.74 µM (active) |
| C=CC(=O)OCCCCCCOC(=O)C=C | 54.9 µM (active) | – | inactive | inactive | inactive and 54.9 µM (active) | – | – | inactive and 49 µM (active) | inactive | 49.6 µM (active) and 43.6 µM (active) |
| CC[C@H]1CN2CCc3cc(OC)c(OC)cc3[C@@H]2C[C@@H]1C[C@H]1NCCc2cc(OC)c(OC)cc21 | 55.1 µM (active) | – | inactive | 49.2 µM (active) and 26.8 µM (active) | 49.2 µM (active) and 16.9 µM (active) | inactive | – | – | inactive | 13.9 nM (active) and 42.5 nM (active) |
| CCC(=O)/C=C/C1C(C)=CCCC1(C)C (stereo unspecified) | 49.1 µM (active) and inactive | – | inactive | inactive | inactive | inactive | -21.5% (inactive) and 0.0714% (inactive) | inactive | inactive | – |
| O=c1n(CC2CO2)c(=O)n(CC2CO2)c(=O)n1CC1CO1 (stereo unspecified) | inactive | inactive | inactive | inactive | – | inactive | – | inactive | inactive | 1.37 µM (active) |
| OCCN1CCNCC1 | inactive | – | inactive | inactive | inactive | inactive | – | inactive | inactive | 7.9 µM (active) |
| [Cl][In]([Cl])[Cl] | inactive | – | inactive | inactive | inactive | inactive | – | inactive | inactive | – |
| CC[C@@H](N)CO | inactive | – | inactive | inactive | inactive | inactive | -8.2% (inactive) | inactive | inactive | – |
| COC(=O)/C=C/c1ccccc1 | inactive and 21.9 µM (active) | – | inactive | inactive | inactive | inactive | -2.16% (inactive) | inactive | inactive | – |
